Among the data in PubChem BioAssay are composite z-score and composite Z-score values, retold here.

The source made the active and inactive calls.

One assay deals with Albumin (Bos taurus) (UniProt P02769). Put plainly: bovine serum albumin binders on microarray, profiling panel, artefact control for SMM control protein annotation, biochemical, small-molecule microarray, Alexa647 label, 635/667 nm fluorescence (AID 1118).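 Further: score merges 667 nm emission intensity and signal-to-noise per printed compound spot.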 The note with it: BSA-A647 binding, fluorescence 635 nm, higher = more signal.
Assay [1] is described as follows: small-molecule microarray binders of probe aXIP, primary screen, biochemical, NeuroSMM set, 635/667 nm fluorescence (AID 1119).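 Further: probe is the protein aXip251-270 applied at 1 µg/mL to compound-printed slides; binding of probe to printed compounds measured as 667 nm fluorescence plus signal to noise.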 The settings on record: higher = more signal, called active from +8 up or from −8 down.
Assay [2] is described as follows: small-molecule binders of probe aNOTCH3, primary screen, biochemical, small-molecule microarray, 635/667 nm fluorescence (AID 1120).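 Further: probe is a biotin-tagged antibody raised against NOTCH3 rather than NOTCH3 protein; score merges spot fluorescence near 667 nm with spot signal to noise.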 The note with it: higher = more signal.
Assay [3] in a line: small-molecule binders of probe aNOTCH2, primary screen, biochemical, small-molecule microarray, 635/667 nm fluorescence (AID 1121).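 Further: score merges feature fluorescence read at 667 nm with its signal to noise.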 The settings on record: higher = more signal.
The target in assay [4] is Carbonic anhydrase 2 (Homo sapiens) (UniProt P00918). Kind of assay: CAII small-molecule binders, profiling panel, biochemical, small-molecule microarray, Alexa647-labelled CAII (AID 1122). The note with it: CAII-A647 binding fluorescence, higher = more signal.
The nature of assay [5]: COS7 lysate on small-molecule microarray, probe aHis, 635 nm (AID 1123).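 Further: z-score combines 667nm fluorescence intensity with signal-to-noise per printed compound spot.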 The settings on record: COS7 cell lysate, fluorescence, higher = more signal.
Assay [6] can be described thus: compound binding in COS7 lysate, probe aLAP1, primary screen, cell lysate, small-molecule microarray (AID 1124).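 Further: lysate comes from COS7 cells expressing LAP1 and is applied at 0.3 µg/mL; score merges spot fluorescence near 667 nm with signal-to-noise over triplicate slides.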 The note with it: probe aLAP1, fluorescence, higher = more signal.
In another assay the test system is Sam68 (KHDRBS1). Put plainly: Sam68 small-molecule binders, primary screen, biochemical, small-molecule microarray, 635 nm fluorescence (AID 1125).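 Further: score merges 667 nm channel intensity with signal to noise over triplicate slides.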 The note with it: small-molecule microarray binding, higher = more signal.
The test system of assay [7] is Chordin-like protein 2 (CHRDL2). Kind of assay: CHRDL2 small-molecule binders, primary screen, biochemical, small-molecule microarray, 635 nm fluorescence (AID 1126).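 Further: printed compound slides probed with Chrdl2 protein at 4 µg/mL for 1 h at 4 C; score merges 667 nm emission intensity with signal to noise over three replicate slides.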 The note with it: small-molecule microarray binding, fluorescence 635 nm; higher = more signal.
The target in assay [8] is Concanavalin-A (Canavalia ensiformis) (UniProt P02866). Put plainly: ConA small-molecule binders, primary screen, artefact control for SMM control protein annotation, biochemical, small-molecule microarray, Alexa647 label, 635 nm (AID 1127).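 Further: z combines 667 nm emission intensity with signal-to-noise across three replicate slides.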 The settings on record: ConA-A647 binding fluorescence, higher = more signal.
Sequence of Concanavalin-A (Canavalia ensiformis) (P02866 whole entry, looked up): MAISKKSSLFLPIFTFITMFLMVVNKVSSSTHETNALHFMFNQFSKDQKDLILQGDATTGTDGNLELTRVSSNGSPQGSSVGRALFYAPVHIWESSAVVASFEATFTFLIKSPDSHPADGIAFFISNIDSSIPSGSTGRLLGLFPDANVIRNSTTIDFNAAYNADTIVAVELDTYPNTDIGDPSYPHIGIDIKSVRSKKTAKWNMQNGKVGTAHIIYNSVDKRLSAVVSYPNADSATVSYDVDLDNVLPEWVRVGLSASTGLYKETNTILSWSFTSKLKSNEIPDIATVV

Sequence of Albumin (Bos taurus) (P02769 whole entry, looked up): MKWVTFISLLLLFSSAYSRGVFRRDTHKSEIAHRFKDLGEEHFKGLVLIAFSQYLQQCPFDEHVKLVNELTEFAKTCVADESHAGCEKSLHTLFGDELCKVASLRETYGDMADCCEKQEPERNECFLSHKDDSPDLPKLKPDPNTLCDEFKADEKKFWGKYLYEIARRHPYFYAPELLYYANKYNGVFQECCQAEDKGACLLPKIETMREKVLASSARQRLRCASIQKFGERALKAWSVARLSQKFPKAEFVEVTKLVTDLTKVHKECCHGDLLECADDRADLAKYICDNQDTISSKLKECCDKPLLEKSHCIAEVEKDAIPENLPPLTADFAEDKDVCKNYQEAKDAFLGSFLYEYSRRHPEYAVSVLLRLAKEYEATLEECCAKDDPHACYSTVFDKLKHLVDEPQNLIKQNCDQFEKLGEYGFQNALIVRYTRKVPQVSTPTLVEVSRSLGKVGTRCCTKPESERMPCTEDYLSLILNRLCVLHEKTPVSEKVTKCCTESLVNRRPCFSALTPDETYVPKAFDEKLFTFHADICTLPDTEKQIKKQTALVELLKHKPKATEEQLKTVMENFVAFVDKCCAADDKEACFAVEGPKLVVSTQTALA

For `CN(C)CCCC[C@@H]1NC(=O)[C@@H]2C[C@H](C(=O)NCc3ccc(F)cc3)[C@H](c3cccc(OCCO)c3)N2C1=O`, the composite z-score with Albumin (Bos taurus) is -0.202; in assay [2] it was -0.0311; in [3] it was -0.0598; in assay [4] it was 0.569; in assay [5], 2; in assay [6], 0.776. Also, the composite z-score in the assay with Sam68 (KHDRBS1) was found to be 1.05; in [7] it was 0.991; in [8] it was 1.11. Also, the composite Z-score in [1] was -0.398 (inactive).

Consider `Cc1ccc(S[C@]2(C(=O)NCCCN(C)C)CC(=O)N(Cc3ccccc3)[C@@H]2c2ccc(CO)cc2)cc1`, for which the composite z-score was -0.173 in the assay with Albumin (Bos taurus); -0.279 in [2]; 0.027 in assay [3]; 0.621 in assay [4]; 0.018 in assay [5]; 0.973 in assay [6]. Moreover, the values for the composite z-score (in the assay on Sam68 (KHDRBS1); in assay [7]; in assay [8]) were -0.145, -0.85 and -0.785, respectively. Also, the composite Z-score in assay [1] was -0.72 (inactive).

`C=CCC(OC(C)=O)[C@@H]1[C@@H](N(Cc2ccc(-c3ccccc3)cc2)C(=O)c2ccc(C)cc2)c2cc(OCCCO)ccc2N1C(=O)c1ccc2ccccc2n1` (stereo not given in full): the composite z-score with Albumin (Bos taurus) is -0.361; in assay [2] it was 0.246; in assay [3], -0.0134; in assay [4], 0.0144; in [5], 0.249; in [6] it was -0.446. The figures for the composite z-score (with Sam68 (KHDRBS1); in assay [7]; in [8]) were -0.44, 0.0539 and -1.78, respectively. For the same compound, the composite Z-score in assay [1] is -0.181 (inactive).

Turning to `CC(C)(C)OC(=O)CC[C@@]1(C(=O)NCC(O)CO)N=C(c2ccc(OCCCO)cc2)O[C@@H]1c1ccccc1` (stereo not given in full), the composite z-score is 1.01 in the assay with Albumin (Bos taurus); 0.178 in assay [2]; -0.0896 in assay [3]; 0.892 in assay [4]; 3.67 in assay [5]; 1.34 in assay [6]. The composite z-score is 0.965 with Sam68 (KHDRBS1), -1.65 in assay [7] and 0.537 in [8]. The composite Z-score in [1] is 0.595 (inactive).

In the case of `[N-]=[N+]=Nc1ccccc1[C@@H]1OC(c2ccc(OCCCO)cc2)=N[C@]1(CCS(=O)(=O)c1ccccc1)C(=O)O`, the composite z-score is 0.829 with Albumin (Bos taurus); 0.416 in [2]; -0.0323 in assay [3]; 0.683 in [4]; 1.61 in assay [5]; -0.252 in assay [6]. The composite z-score came to 1.31 in the assay with Sam68 (KHDRBS1), 0.012 in [7] and 1.15 in assay [8]. Further, in assay [1], the composite Z-score is 0.834 (inactive).

Regarding `Cc1ccc(N2C(=O)c3ccccc3[C@@H](C(=O)NCC(C)C)[C@@H]2c2ccc(CO)cc2)nc1`, the composite z-score in the assay with Albumin (Bos taurus) is -0.795; in [2] it was -0.465; in assay [3], -0.166; in assay [4], 0.806; in assay [5] it was 0.121; in assay [6], 0.474. In addition, the composite z-score in the assay on Sam68 (KHDRBS1) is -0.205; in [7] it was -0.323; in [8], -0.418. In addition, in assay [1], the composite Z-score is -0.204 (inactive).

Take `CCCC[C@@H]1C[C@H]1[C@@H](NC(=O)c1ccco1)c1ccccc1`: the composite z-score in the assay with Albumin (Bos taurus) was 0.277; in assay [2], -0.25; in [3], -0.193; in [4] it was -0.504; in [5], -0.185; in assay [6], -0.697. Besides, the composite z-score in the assay on Sam68 (KHDRBS1) was -0.555; in assay [7], -1.41; in assay [8] it was -0.945. Besides, in assay [1], the composite Z-score is -0.264 (inactive).

As to `O=C(CS)NCCCCCCNC(=O)[C@H]1C[C@H]2C(=O)N3CCC[C@H]3C(=O)N2[C@H]1c1ccc(O)cc1`, the composite z-score with Albumin (Bos taurus) is 0.11; in [2] it was 0.298; in assay [3], -0.147; in assay [4] it was 0.389; in assay [5], -0.125; in assay [6] it was -0.0269. Moreover, the results for the composite z-score (with Sam68 (KHDRBS1); in [7]; in assay [8]) were 0.557, 0.257 and 0.853, respectively. In assay [1], the composite Z-score is 0.131 (inactive).

Take `COCCn1c(C(=O)N(C)C)cc2c1C[C@H]1CN(C(=O)c3ccccc3)[C@@](Cc3ccc(F)cc3)(C(=O)OC)[C@@H]21`: the composite z-score is 0.985 with Albumin (Bos taurus); 0.073 in assay [2]; 0.197 in assay [3]; 0.859 in assay [4]; 2.02 in assay [5]; -0.0593 in assay [6]. Moreover, the composite z-score in the assay with Sam68 (KHDRBS1) is 0.459; in assay [7], 0.194; in assay [8] it was 0.787. In assay [1], the composite Z-score is 0.916 (inactive).

Turning to `C=CC[C@@]1(C(=O)NCc2ccccc2)N=C(c2ccc(OCCCO)cc2)O[C@@H]1c1ccccc1CN=[N+]=[N-]`, the composite z-score turned out to be 0.889 with Albumin (Bos taurus); 0.525 in [2]; 0.117 in [3]; 0.721 in assay [4]; 2.95 in assay [5]; 0.88 in [6]. In addition, the composite z-score in the assay with Sam68 (KHDRBS1) was 1.26; in [7], -0.58; in assay [8], 1.03. In addition, the composite Z-score in assay [1] was 1.01 (inactive).

Regarding `[N-]=[N+]=NCc1ccccc1C[C@]1(C(=O)N2CCOCC2)N=C(c2ccc(OCCCO)cc2)O[C@H]1c1ccccc1`, the composite z-score with Albumin (Bos taurus) was 0.905; in assay [2], 0.0582; in [3], -0.14; in assay [4] it was 0.501; in [5], 1.07; in assay [6], 0.444. Also, the composite z-score in the assay on Sam68 (KHDRBS1) is 0.965; in assay [7] it was -0.731; in assay [8] it was 1.07. For the same compound, the composite Z-score in [1] was 0.271 (inactive).

With `C=C[C@@H](C)[C@@H](OC(=O)Nc1ccc(OC)cc1)c1ccc(O)c2ccccc12`, the composite z-score with Albumin (Bos taurus) was 0.199; in [2], -0.155; in [3] it was -0.183; in assay [4], 0.283; in assay [5] it was 0.516; in [6], -0.0028. In addition, the results for the composite z-score (with Sam68 (KHDRBS1); in assay [7]; in assay [8]) were 0.349, 0.897 and 0.323, respectively. Besides, the composite Z-score in assay [1] is 0.725 (inactive).

For `CCOC(=O)C[C@H]1[C@H](OC(=O)c2ccccc2-c2ccccc2)[C@@H](NC(=O)c2ccc(-c3ccccc3)cc2)c2cc(OCCCO)ccc2N1C(=O)c1ccccc1`, the composite z-score was 0.822 with Albumin (Bos taurus); 0.0456 in assay [2]; -0.11 in [3]; 0.222 in [4]; 0.961 in assay [5]; -0.133 in assay [6]. Also, the results for the composite z-score (in the assay with Sam68 (KHDRBS1); in assay [7]; in [8]) were 1.23, 0.225 and 0.534, respectively. For the same compound, in assay [1], the composite Z-score is 0.148 (inactive).

As for `C=CCN1C(=O)[C@@]2(O[C@@H](CCO)[C@H]([Si](C)(C)c3ccc(OC)cc3)[C@H]2C)c2cc(NC(C)=O)ccc21`, the composite z-score in the assay with Albumin (Bos taurus) is -0.0164; in [2], 0.307; in assay [3], -0.044; in assay [4] it was 0.366; in assay [5], 2.57; in assay [6], 0.423. Moreover, the composite z-score worked out at 1.33 in the assay with Sam68 (KHDRBS1), 0.835 in assay [7] and 0.915 in [8]. The composite Z-score in [1] is 0.347 (inactive).

On to `[N-]=[N+]=Nc1ccccc1C[C@]1(C(=O)N2CCCCC2)N=C(c2ccc(OCCCO)cc2)O[C@H]1c1ccccc1N=[N+]=[N-]`, for which the composite z-score with Albumin (Bos taurus) was found to be 0.94; in [2] it was 0.311; in assay [3], 0.252; in [4], 0.623; in [5], 2.91; in assay [6] it was 1.17. In addition, the composite z-score is 1.29 in the assay on Sam68 (KHDRBS1), -0.292 in assay [7] and 0.979 in assay [8]. Further, the composite Z-score in assay [1] is 0.121 (inactive).

As to `Oc1ccc2cc[n+](Cc3cccc(OC(F)(F)F)c3)cc2c1`, the composite z-score with Albumin (Bos taurus) was -0.192; in [2] it was -0.215; in assay [3] it was -0.117; in assay [4], 0.853; in assay [5], 1.58; in assay [6] it was 0.0966. The composite z-score was -0.28 in the assay on Sam68 (KHDRBS1), 0.959 in assay [7] and 0.373 in assay [8]. Besides, in assay [1], the composite Z-score was 0.587 (inactive).
